# Source: PubChem BioAssay
# Shown is part of a subset that was picked to be rich in hits.
# Pf apPOL inh: Pf-apPOL inhibitors, biochemical, fluorescence. Plasmodium falciparum apicoplast DNA polymerase (apPOL). Recombinant Pf-apPOL, molecular beacon fluorescence, 1.5 h. inhibition, % at 10 µM. actives 0.25% (n = 210,000). AID 1794808, 2022
# mHTT CaM bind: mutant huntingtin-calmodulin interaction inhibitors – biochemical, AlphaScreen, primary screen; AlphaScreen His-mHTT/GST-CaM binding, luminescence; inhibition, % at 15 µM; actives 3.6% (n = 190,000); AID 1671202, 2021;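 further: 0% = both proteins with DMSO and 100% = one protein alone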
# Target sequence (P42858 whole entry, looked up, stated change not applied): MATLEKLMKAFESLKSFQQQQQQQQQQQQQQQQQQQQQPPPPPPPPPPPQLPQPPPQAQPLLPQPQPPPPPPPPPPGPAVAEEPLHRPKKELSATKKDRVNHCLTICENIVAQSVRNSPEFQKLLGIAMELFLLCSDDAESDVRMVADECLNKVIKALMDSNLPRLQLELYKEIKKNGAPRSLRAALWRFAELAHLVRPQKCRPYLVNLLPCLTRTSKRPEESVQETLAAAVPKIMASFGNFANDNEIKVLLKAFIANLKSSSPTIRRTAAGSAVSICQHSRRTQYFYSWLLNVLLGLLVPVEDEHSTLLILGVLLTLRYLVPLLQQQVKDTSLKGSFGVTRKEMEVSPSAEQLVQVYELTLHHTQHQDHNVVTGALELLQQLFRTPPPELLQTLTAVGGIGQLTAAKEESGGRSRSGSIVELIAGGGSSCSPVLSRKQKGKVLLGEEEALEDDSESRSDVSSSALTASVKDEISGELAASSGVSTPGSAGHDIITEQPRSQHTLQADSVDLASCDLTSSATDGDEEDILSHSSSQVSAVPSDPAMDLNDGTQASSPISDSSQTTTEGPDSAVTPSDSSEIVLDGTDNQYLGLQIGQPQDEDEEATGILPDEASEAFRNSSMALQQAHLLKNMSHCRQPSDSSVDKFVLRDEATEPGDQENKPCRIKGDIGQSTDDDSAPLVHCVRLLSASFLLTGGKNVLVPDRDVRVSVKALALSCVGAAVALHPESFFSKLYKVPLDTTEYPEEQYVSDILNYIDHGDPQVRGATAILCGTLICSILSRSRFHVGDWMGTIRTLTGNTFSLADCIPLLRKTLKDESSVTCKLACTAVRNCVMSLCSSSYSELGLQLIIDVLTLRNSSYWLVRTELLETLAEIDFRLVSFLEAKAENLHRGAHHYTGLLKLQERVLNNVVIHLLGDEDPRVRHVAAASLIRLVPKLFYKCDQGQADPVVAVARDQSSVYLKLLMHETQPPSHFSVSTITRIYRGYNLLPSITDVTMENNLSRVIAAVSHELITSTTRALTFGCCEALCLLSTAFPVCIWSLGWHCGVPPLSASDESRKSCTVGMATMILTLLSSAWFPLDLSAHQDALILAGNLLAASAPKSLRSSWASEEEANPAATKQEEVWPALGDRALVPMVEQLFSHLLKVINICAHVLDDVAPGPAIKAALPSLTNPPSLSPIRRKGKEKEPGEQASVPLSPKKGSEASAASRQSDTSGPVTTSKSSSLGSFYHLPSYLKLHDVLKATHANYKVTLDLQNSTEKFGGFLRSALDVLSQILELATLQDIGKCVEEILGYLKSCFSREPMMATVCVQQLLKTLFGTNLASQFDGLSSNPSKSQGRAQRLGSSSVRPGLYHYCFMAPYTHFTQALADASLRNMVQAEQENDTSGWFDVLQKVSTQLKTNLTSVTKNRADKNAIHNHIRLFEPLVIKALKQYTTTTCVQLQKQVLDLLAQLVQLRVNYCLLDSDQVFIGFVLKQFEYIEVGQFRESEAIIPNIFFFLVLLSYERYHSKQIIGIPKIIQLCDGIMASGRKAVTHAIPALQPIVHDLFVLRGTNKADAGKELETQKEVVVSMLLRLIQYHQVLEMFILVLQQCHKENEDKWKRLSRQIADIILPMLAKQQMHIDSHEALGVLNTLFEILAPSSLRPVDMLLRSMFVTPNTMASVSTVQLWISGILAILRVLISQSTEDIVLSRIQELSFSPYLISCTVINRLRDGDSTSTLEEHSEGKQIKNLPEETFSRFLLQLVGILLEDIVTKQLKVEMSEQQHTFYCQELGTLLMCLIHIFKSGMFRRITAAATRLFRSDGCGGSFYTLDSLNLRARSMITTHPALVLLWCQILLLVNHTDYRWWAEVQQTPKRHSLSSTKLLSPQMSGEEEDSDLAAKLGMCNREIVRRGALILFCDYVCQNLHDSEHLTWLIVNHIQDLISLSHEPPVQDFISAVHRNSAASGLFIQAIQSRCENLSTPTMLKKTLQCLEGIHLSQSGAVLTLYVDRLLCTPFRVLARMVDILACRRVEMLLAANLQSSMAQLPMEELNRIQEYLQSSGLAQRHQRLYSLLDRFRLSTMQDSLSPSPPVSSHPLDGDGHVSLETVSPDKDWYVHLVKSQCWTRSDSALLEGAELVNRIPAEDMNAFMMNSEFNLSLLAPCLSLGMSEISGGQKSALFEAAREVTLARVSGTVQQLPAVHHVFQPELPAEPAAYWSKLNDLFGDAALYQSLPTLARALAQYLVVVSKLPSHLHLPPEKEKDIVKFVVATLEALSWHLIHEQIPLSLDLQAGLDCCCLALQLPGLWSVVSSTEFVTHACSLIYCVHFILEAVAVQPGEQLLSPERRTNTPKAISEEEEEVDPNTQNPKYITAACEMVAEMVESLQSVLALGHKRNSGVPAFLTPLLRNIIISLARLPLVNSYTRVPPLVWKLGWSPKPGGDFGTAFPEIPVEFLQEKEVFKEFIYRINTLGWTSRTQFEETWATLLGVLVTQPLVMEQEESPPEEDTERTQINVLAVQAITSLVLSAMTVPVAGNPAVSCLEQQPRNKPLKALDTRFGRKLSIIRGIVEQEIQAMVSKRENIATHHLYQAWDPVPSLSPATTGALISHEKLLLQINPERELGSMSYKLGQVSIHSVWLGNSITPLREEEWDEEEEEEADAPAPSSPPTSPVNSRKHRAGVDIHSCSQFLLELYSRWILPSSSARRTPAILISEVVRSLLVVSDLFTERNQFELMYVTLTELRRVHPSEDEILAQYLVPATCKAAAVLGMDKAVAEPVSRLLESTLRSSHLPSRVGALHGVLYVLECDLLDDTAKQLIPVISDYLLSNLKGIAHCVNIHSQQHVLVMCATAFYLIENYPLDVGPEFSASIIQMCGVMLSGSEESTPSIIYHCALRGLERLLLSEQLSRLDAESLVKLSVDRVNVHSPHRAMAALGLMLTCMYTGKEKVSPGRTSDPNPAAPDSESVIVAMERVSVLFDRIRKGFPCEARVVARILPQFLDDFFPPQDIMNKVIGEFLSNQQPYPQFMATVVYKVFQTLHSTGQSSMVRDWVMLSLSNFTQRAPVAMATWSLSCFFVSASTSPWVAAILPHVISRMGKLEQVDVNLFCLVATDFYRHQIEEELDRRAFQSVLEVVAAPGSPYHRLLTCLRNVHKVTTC
# Starred values were filed as active, the others as inactive; . = not tested or not shown. No stated cut-off is given here; in the data, active means inhibition above about 50%; inactive means the rest.
SMILES,Pf apPOL inh,mHTT CaM bind
Oc1c(Cl)cc(Cl)cc1C=NNC(=S)NC1CC2CCC1C2 (centres undefined),-5.7,.
COc1cc(OC)cc(C(=O)n2nnc3ccccc32)c1,-2.3,1.0
COc1cc(C)c(S(=O)(=O)n2nnc3ccccc32)cc1C,3.3,-14.2
OCCCn1c(-c2ccc(Cl)s2)csc1=Nc1ccccc1,19.1,41.0
Cc1ccc(NC(=O)c2csc(-c3ccc(C)n3C)n2)c(C)c1,0.8,-4.7
O=C(COc1ccc(F)cc1F)Nc1cccc(-c2ccc(N3CCOCC3)nn2)c1,-1.3,-1.5
O=[N+]([O-])c1cc(F)c(N2CCOCC2)cc1N1CCOCC1,-7.2,3.8
O=C(CC(c1ccccc1)c1ccccc1)N1CCN(c2cccc(Cl)c2)CC1,-3.3,84.5*
O=S(=O)(Nc1ccccn1)c1ccc2[nH]c3c(c2c1)CCCCC3,-1.6,2.1
COc1ccc(Cl)cc1NC(=O)CSC1=C(C#N)C(c2ccco2)C(C(N)=O)=C(C)N1 (centres undefined),-8.3,54.0*
O=C(Nc1ccc2c(c1)OCO2)C1CCN(c2cc(N3CCCCC3)ncn2)CC1,-4.1,56.4*
COc1ccc(OC)c(NC(=O)c2c(N)sc3c2CCCCC3)c1,-4.1,64.5*
CSc1ccccc1C(=O)N1CCN(c2c(C)nn(C3CCS(=O)(=O)C3)c2C)CC1 (centres undefined),-0.7,-2.3
O=C1CC(c2cccs2)CC2=C1C(c1ccc(Cl)cc1)Nc1ccccc1N2 (centres undefined),-20.6,33.0
CCN(CCNC(=O)CC1CCN(c2ccnc(NC)n2)CC1)Cc1ccccc1,-4.3,30.8
CC(=O)Nc1cccc(NC(=O)Cc2ccc(Br)cc2)c1,-2.9,-8.1
Cc1noc(-c2nn(C)c3c2CN(C(=O)c2ccoc2)CC3)n1,-0.4,-1.4
Cc1ccc(C)c(S(=O)(=O)N2CCc3c(c(-c4nc(-c5ccccc5)no4)nn3C)C2)c1,-4.0,-2.2
N#Cc1c(C(F)(F)F)cc(-c2ccccc2)nc1SCC(N)=O,65.3*,-1.0
Cc1cccc(N2CCN(C(=O)/C=C3\Sc4ccccc4NC3=O)CC2C)c1 (centres undefined),3.9,28.0
O=Cc1ccc(OCC(=O)Nc2ccc(F)cc2)cc1,-6.8,4.2
CC1(C)CC(=O)C2=C(C1)Nc1nc(-c3ccccc3)nn1C2c1ccccc1 (centres undefined),-2.0,43.0
CC(=O)Nc1ccccc1NC(=O)CCCc1ccccc1,-4.8,1.7
O=C(NCC1(O)CCCC1)NC1CCCCC1,1.8,0.7
CCCn1c(=N)c(C(=O)NCCN2CCOCC2)cc2c(=O)n3ccccc3nc21,-8.8,6.0
SMILES,Pf apPOL inh,mHTT CaM bind
O=[N+]([O-])c1ccc2nc(-c3ccccc3)[nH]c2c1,30.9,11.0
O=[N+]([O-])c1cc2c(cc1CNc1ccc3cn[nH]c3c1)OCO2,-1.4,45.2
Oc1ccc(Cl)cc1C1=NNC(c2ccccc2F)C1 (centres undefined),-5.5,54.3*
COc1ccc(-c2c(C#N)c(N)nc(SCC(=O)c3ccc(O)c(O)c3)c2C#N)cc1,-5.6,99.0*
COc1ccc(CNC(=O)C2CCN(c3nnc(-c4ccc(C)cc4)o3)CC2)c(OC)c1,-9.1,48.6
Cc1ccc(NC(=O)C2CCCN(c3nccc4sccc34)C2)cc1F (centres undefined),-6.7,-5.1
NCCNC(=S)Nc1ccccc1,-1.1,-4.1
CCCn1cc(C2=CCN(S(=O)(=O)c3cccc(C)c3)CC2)c2cccnc21,-6.7,20.1
COc1ccc(CC(C)(O)CNC(=O)COc2ccccc2C)cc1 (centres undefined),-7.1,-10.2
COc1ccccc1NC(=O)c1csc(-c2ccc(C)n2C)n1,-2.4,6.6
Brc1cccc(CN2CCc3nc(N4CCCC4)ncc3C2)c1,7.2,100.3*
CSc1nc2ccc3nc(NC(=O)C4CCCCN4S(C)(=O)=O)sc3c2s1 (centres undefined),-1.3,-1.5
Cc1nc(-n2ncc(C(=O)O)c2C)[nH]c(=O)c1C,-4.2,-13.6
CN(C)c1ccc(C=Nc2nc(-c3ccccc3)cs2)cc1,-0.6,65.0*
Cn1c(N2CCC(C(=O)N3CCN(c4ccccc4F)CC3)CC2)cc(=O)n(C)c1=O,0.9,26.9
COc1cccc(NC2=C(N3CCOCC3)C(=O)c3ccccc3C2=O)c1,14.2,37.5
O=C(CNCc1cccnc1)Nc1ccc(OC(F)(F)Cl)cc1,-0.8,-4.0
CC(=O)NC(c1ccc(Cl)cc1)c1ccc2cccnc2c1O (centres undefined),-0.1,100.0*
CCOc1ccccc1NS(=O)(=O)c1ccc2[nH]c3c(c2c1)CCCCC3,-1.2,25.8
CCc1onc(C)c1C1CCCN1C(=O)NCC(C)C (centres undefined),-5.4,-4.0
O=C(NCc1ccccc1)NCC(O)(c1ccccc1)C(F)(F)F (centres undefined),-8.3,-7.6
COC(=O)c1ccc(NC(=O)Cc2csc(NC(=O)c3ncccn3)n2)cc1,2.6,97.8*
CC(=O)n1c(C=Nc2ccc(Cl)cc2)c(O)c2ccccc21,-0.8,-2.0
Fc1ccccc1-c1nc(NCc2ccco2)c2ccccc2n1,-6.3,5.2
Cc1ccc(-c2ccc(CN3C(C)C(=O)N(Cc4cn(CCC5OCCO5)nn4)CCS3(=O)=O)cc2)cc1 (centres undefined),-3.6,-0.6
SMILES,Pf apPOL inh,mHTT CaM bind
CCOc1cc(/C=C2\C(=O)ON=C2C)ccc1OCc1ccccc1,2.3,15.0
Cc1ccc(S(=O)(=O)NC(=O)NC(C)C2CC3CCC2C3)cc1 (centres undefined),-0.8,-2.0
COC(=O)c1ccc(C=C2Oc3c(ccc(O)c3CN3CCCCC3C)C2=O)cc1 (centres undefined),-27.9,51.5*
CCOc1cc(/C=c2\sc3nc4ccccc4n3c2=O)cc(Br)c1O,7.7,22.0
CCOc1ccc(/C=C(\C#N)c2nc3ccccc3s2)cc1OC,-1.7,-12.0
COc1cc(C(=O)N2CCC(c3noc(-c4ccccc4)n3)CC2)cc(OC)c1OC,-2.5,-4.2
O=C(c1cc2sc(Br)cc2n1CC1CCCCO1)N1CCCC1 (centres undefined),-13.1,70.3*
CC(NC(=O)c1cc2c(=O)n3ccccc3nc2n(Cc2ccco2)c1=N)c1ccccc1 (centres undefined),-2.2,51.0*
Cc1ccccc1OCC(=O)N1CCN(C2=CC3=NC(C)CN3C=N2)CC1 (centres undefined),-6.2,90.6*
O=C1S/C(=C\c2ccc(F)cc2)C(=O)N1Cc1ccc(F)cc1,-3.5,-1.0
Cc1ccc(S(=O)(=O)N=C2C=C(Nc3cccc(C(=O)O)c3)C(=O)c3ccccc32)c(C)c1,46.8,86.0*
O=C(c1nnn2c1COC(c1ccc(F)cc1)C2)N1CCC2(CC1)OCCO2 (centres undefined),1.3,-4.3
COc1ccc(C2Oc3c(OC)cccc3C3CC(c4ccc(C)o4)=NN32)cc1OC (centres undefined),-21.9,51.0*
O=C1NN(c2ccc(Cl)c(Cl)c2)C(=O)/C1=C/c1ccc(-c2ccc3c(c2)C(=O)NC3=O)o1,-8.3,5.0
COc1ccc(C(C(=O)Nc2ccc3c(c2)OCO3)N(C)C(=O)CNC(C)=O)cc1 (centres undefined),-4.3,2.0
Cc1ccc(OCC(=O)Nc2ccc(N3CCCC3)cc2)cc1C,4.3,99.1*
Cc1cccc(-n2c(SCc3ccc(Cl)cc3)nc3[nH]ncc3c2=O)c1,-16.2,79.0*
O=C1Nc2ccccc2C12NN=C(c1ccccc1O)S2 (centres undefined),-1.1,100.0*
CCCc1cc(SCC(=O)Nc2cc(C)ccc2OC)ncn1,-19.9,-19.9
CNC(=O)c1cc2cc(Br)ccc2oc1=O,-0.6,-1.0
CCn1cc2c3c(cccc31)CN(C(=O)NCc1cccc(OC)c1)CC2,5.4,5.9
